Compounds with a hit are over-represented: about 9.9% of the library has one in this group of screens.
MCF10A rereplic = induces DNA re-replication in MCF 10a normal breast cells; Potency, µM (top dose mostly 46.1 µM), for the others: top-dose activity, positive = re-replication, usual class: activators; MCF 10A DNA re-replication, Hoechst nuclear intensity, 48 h; AID 624296; actives 2.9% (n = 350,000); also: potency is read from the fitted curve at half-maximal effect; % of control where 0% means no effect; nearly all actives have a fitted effect of over 50% in size
SW480 rereplic = inducers of DNA re-replication in SW480 colon cancer cells; actives 1.8% (n = 340,000); Potency, µM (top dose mostly 46.1 µM), for inactives: at the highest dose re-replication activation, most hits filed as activators; SW480 DNA re-replication, Hoechst DNA content imaging, 48 h; AID 624297; also: potency is read from the fitted curve at half-maximal effect; % of control where 0% means no effect; nearly all actives have a fitted effect of over 55% in size
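Hoechst fluorescence of nuclei (405 nm excitation, 500-530 nm emission) measured by plate-scanning imager after 48 hr compound exposure at 37 C; re-replication scored as increased number of nuclei with elevated intensity.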
IL-1B inflam inh = inflammasome signaling inhibition, IL-1 beta readout; THP-1 LPS/ATP IL-1B secretion, AlphaLISA, 16 h; hits give low values; actives 4.7% (n = 360,000); activity change, % at 57.5 µM; AID 743279; in the data active = activity change below about -50%; inconclusive = mostly about -30% to -49%; also: % is scaled to controls: 0 for no effect and ±100 for the full control effect
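THP-1 cells pretreated 1 hr with compounds (up to 57.5 uM final), then stimulated with LPS (250 ng/mL final) plus ATP (1.25 mM final); secreted IL-1B measured by AlphaLISA after 16 hr, decreased signal indicating inhibition.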
KB-V1 MDR tox = KB-V1 MDR subline cytotoxicity; AID 1347076; KB-V1 MDR cells viability, CellTiter-Glo, 72 h; actives 3.4% (n = 400,000); Potency, µM (top dose mostly 46.1 µM), usual class: cytotoxic; also: potency is read from the fitted curve at half-maximal effect; % is scaled to controls: 0 for no effect and ±100 for the full control effect; nearly all actives have a fitted effect of over 60% in size
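Compound-treated KB-V1 multidrug-resistant cells, 72 h, 37 degrees C; viability by CellTiter-Glo. Fitted qHTS curves give the values.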
KB-3-1 tox = kills parental KB-3-1 adenocarcinoma cells; KB-3-1 viability, CellTiter-Glo ATP luminescence, 72 h; actives 1.4% (n = 400,000); Potency, µM (top dose mostly 46.1 µM), usual class: cytotoxic; also: potency is read from the fitted curve at half-maximal effect; % is scaled to controls: 0 for no effect and ±100 for the full control effect; nearly all actives have a fitted effect of over 60% in size
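Cytotoxicity measured as CellTiter-Glo luminescence after 72 h at 37 C. Compound titrations were pinned onto drug-naive KB-3-1 parental adenocarcinoma cells grown in DMEM with 10% FBS, and normalized data fitted to concentration-response curves.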
* hit, by the source's call. Unless noted, calls follow the shape of the dose curve; as a rule, active = well fitted curve in the direction sought with a large enough effect; inconclusive = small, poorly fitted or top-dose-only effect, or another doubt; inactive = no such curve, though single readings can be large; an effect the other way counts as inactive or inconclusive.

Results for Cc1ccc(N(C(=O)c2snc(C(N)=O)c2N)C(C(=O)NCc2ccccc2)c2ccncc2)c(C)c1 (stereo unspecified) ?
MCF10A rereplic: inconclusive; SW480 rereplic: inconclusive; IL-1B inflam inh: -51*; KB-V1 MDR tox: inactive; KB-3-1 tox: inconclusive

What do the screens show for `Oc1ccccc1-c1cc(-c2ccccc2Cl)[nH]n1`?
MCF10A rereplic: inconclusive; SW480 rereplic: -2%; IL-1B inflam inh: inconclusive; KB-V1 MDR tox: 21µM*; KB-3-1 tox: inactive

What do the screens show for `O=C1N/C(=N\N=C\c2ccccn2)SC1Cc1cccc(SC(F)F)c1` (stereo unspecified)?
MCF10A rereplic: inconclusive; SW480 rereplic: inconclusive; IL-1B inflam inh: 6; KB-V1 MDR tox: 3.7µM*; KB-3-1 tox: inconclusive

Results for Cc1ccc(C)c(N(C(=O)c2nsc(Cl)c2Cl)C(C(=O)NC2CCCC2)c2ccc(O)cc2)c1 (stereo unspecified) ?
MCF10A rereplic: 11%; SW480 rereplic: 17%; IL-1B inflam inh: -71*; KB-V1 MDR tox: inconclusive; KB-3-1 tox: 21µM*

Results for Cc1ccc(C(=O)N/N=C(\CC(C)C)c2ccccc2)cc1 ?
MCF10A rereplic: 16%; SW480 rereplic: 23µM*; IL-1B inflam inh: -4; KB-V1 MDR tox: inconclusive; KB-3-1 tox: inactive

How did Cc1ccccc1-n1c(SCC(=O)N/N=C/c2c(C)nn(-c3ccccc3)c2C)nc2ccccc2c1=O do in these assays?
MCF10A rereplic: inconclusive; SW480 rereplic: -26%; IL-1B inflam inh: 1; KB-V1 MDR tox: 5.8µM*; KB-3-1 tox: inactive

How did COc1cc(C)ccc1OCC(=O)Nc1ccccc1N1CCOCC1 do in these assays?
MCF10A rereplic: 19%; SW480 rereplic: -6%; IL-1B inflam inh: 7; KB-V1 MDR tox: 5.8µM*; KB-3-1 tox: inactive

What do the screens show for `Cc1ccc(C(=O)Nc2cccc(NC(=O)CN3CCCCC3)c2)cc1`?
MCF10A rereplic: inconclusive; SW480 rereplic: -19%; IL-1B inflam inh: -7; KB-V1 MDR tox: inconclusive; KB-3-1 tox: inactive

Results for C=CCN=C(NC#N)SCC(=O)c1cccc(OC)c1 ?
MCF10A rereplic: inconclusive; SW480 rereplic: inconclusive; IL-1B inflam inh: -57*; KB-V1 MDR tox: inconclusive; KB-3-1 tox: inactive

Results for CCCCc1nnc(NC(=O)c2oc3ccccc3c2C)s1 ?
MCF10A rereplic: 10%; SW480 rereplic: 1%; IL-1B inflam inh: -14; KB-V1 MDR tox: inconclusive; KB-3-1 tox: inactive

What do the screens show for `CN(C)c1ccc(/C=C/c2ccnc3cc(Cl)ccc23)cc1`?
KB-V1 MDR tox: inactive; KB-3-1 tox: inconclusive

How did CCOc1ccc(N2C(=O)C3C(c4ccccc4F)NN(C(=O)c4ccc(C)cc4)C3C2=O)cc1 (stereo unspecified) do in these assays?
MCF10A rereplic: 15%; SW480 rereplic: 2%; IL-1B inflam inh: 3; KB-V1 MDR tox: inactive; KB-3-1 tox: inactive

What do the screens show for `O=C(CCl)N(C1CCCC1)C1CCS(=O)(=O)C1` (stereo unspecified)?
MCF10A rereplic: inconclusive; SW480 rereplic: 21µM*; IL-1B inflam inh: inconclusive; KB-V1 MDR tox: inactive; KB-3-1 tox: inconclusive

How did COc1ccc(-c2csc(C(C)(NC(C)=O)c3ccccc3)n2)cn1 (stereo unspecified) do in these assays?
IL-1B inflam inh: -4; KB-V1 MDR tox: inactive; KB-3-1 tox: inactive

What do the screens show for `CN(C)c1ccc(/C=C/C(=O)c2ccc(O)cc2)cc1`?
MCF10A rereplic: inconclusive; SW480 rereplic: 18µM*; IL-1B inflam inh: -106*; KB-V1 MDR tox: inactive; KB-3-1 tox: inconclusive

How did COC(=O)[C@@]12CCCCN1[C@H](c1ccc(-c3ccc4c(c3)OCO4)cc1)[C@H]1C(=O)N(C)C(=O)[C@H]12 do in these assays?
MCF10A rereplic: 3.7µM*; SW480 rereplic: 2%; IL-1B inflam inh: -11; KB-V1 MDR tox: inactive; KB-3-1 tox: inactive

How did Cc1c(Cl)cccc1NC(=O)c1cc(S(=O)(=O)N2CCCCC2)cn1C do in these assays?
KB-V1 MDR tox: inactive; KB-3-1 tox: inactive

How did CC1CCCCN1S(=O)(=O)c1ccc(N(C(=O)c2cnccn2)C(C(=O)NC2CCCC2)c2cccs2)cc1 (stereo unspecified) do in these assays?
MCF10A rereplic: -3%; SW480 rereplic: -1%; IL-1B inflam inh: -8; KB-V1 MDR tox: inactive; KB-3-1 tox: inactive

What do the screens show for `O=C(/C=C/c1ccc(OC2CSC2)cc1)c1ccc(Cl)cc1`?
MCF10A rereplic: 19%; SW480 rereplic: 1%; IL-1B inflam inh: -13; KB-V1 MDR tox: inactive; KB-3-1 tox: inactive

Bioassay records deposited in PubChem by National Center for Advancing Translational Sciences (NCATS).
